The whole screen tested about 370,000 compounds, of which about 5,400 (1.5%) were called active. This excerpt belongs to a sample that is enriched for actives. Values without a mark were called inactive.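 The calls were made as follows: active = activation above the mean of all tested compounds plus 3 SD (cut at about 5.5% in these data); inactive = the rest.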
test system: DAF-12 nuclear receptor (Haemonchus contortus); experiment: H. contortus DAF-12 nuclear receptor activators, primary screen, cell-based, luminescence, HEK293, lit1-tk-luc reporter (AID 652067); conditions: HEK293 hcDAF-12 lit1-tk-luc reporter, at 6.8 µM, active compounds read high, 0% DMSO, 100% Δ7-dafachronic acid;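 also: 100% = response to 3 µM Δ7-dafachronic acid high control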

First: Cc1ccc(Cn2cc(COC(=O)N(C)Cc3ccccc3)nn2)cc1
Second: CC(C)CNc1cccc2c1S(=O)(=O)N(Cc1cn(Cc3ccc(Cl)cc3)nn1)Cc1ccccc1O2
The activation of the first is lower: -1.15% for the first, -0.84% for the second.

Going from O=C1CCCCN1CCCC(=O)N1CCCC(Nc2ccc(F)cc2)C1 (stereo not drawn) to O=C1Nc2ccccc2OC1CC(=O)N1CCCCCCC1 (stereo not drawn), the activation rises from -0.38% to 1.16%.

Going from COc1ccc(C(=O)OCCN2CCN(C3CN(Cc4cn(Cc5ccccc5F)nn4)S(=O)(=O)C3)CC2)cc1OC (stereo not drawn) to CCC(CO)Nc1cccc2c1S(=O)(=O)N(Cc1cn(Cc3ccccc3C(F)(F)F)nn1)Cc1ccccc1O2 (stereo not drawn), the activation rises from -3.13% to -0.6%.

Compared with CCOC(=O)C1CCN(C(=O)C(C)(C)NC(=O)Nc2ccccc2Cl)CC1, CCOC(=O)c1c(NC(=S)Nc2ccccc2)sc2c1CCN(C)C2 is higher in activation: -0.1% for the first, 0.34% for the second.

First: CC(=O)N1C[C@@H](CO)[C@@H](N(C)C(=O)C(C)(C)C)C[C@H]1c1ccccc1Br
Second: COC(=O)Cc1nnn2c1[C@H](C)[C@H](c1ccccc1Br)OCC2
The activation of the first is higher: -0.9% for the first, -1.44% for the second.

Compared with O=C(Nc1ccccc1F)c1ccc(S(=O)(=O)N2CCCCCC2)cc1, O=C(Cc1ccccc1)Nc1ccc(C(=O)Nc2ccccc2C(=O)O)cc1 is higher in activation: -0.38% for the first, 0.4% for the second.

Going from CN(C(N)=NC(=O)/C=C/c1ccccc1)C(C#Cc1ccccc1)Cc1ccccc1 (stereo not drawn) to COC(=O)[C@]1(Cc2ccccc2)NC=C(C(=O)c2ccccc2)[C@@H]1c1cccc(OC)c1, the activation rises from -0.54% to -0.48%.

First: O=C(NCCCn1ccnc1)c1cc(Br)c(Br)s1
Second: O=C(Nc1ccccc1C(=O)NCCCn1ccnc1)c1ccc(Cl)cc1Cl
The activation of the first is lower: -2.07% for the first, -0.66% for the second.

First: COC(=O)C1=C(C)N(Cc2ccc(F)cc2)C(=S)NC1c1cccc(Cl)c1 (stereo not drawn)
Second: O=C(Cc1ccc(Cl)cc1)NC(=S)Nc1ccccc1O
The activation of the first is higher: -0.58% for the first, -0.62% for the second.

First: C#CCNC(=O)C[C@H]1C[C@@]2(C(=O)OC)C(=C[C@H](C(C)C)O[C@@H]2C2CC2)N(Cc2ccco2)C1=O
Second: CCCCNC(=O)C[C@H]1C[C@@]2(C(=O)OC)C(=C[C@H](COCc3ccccc3)O[C@@H]2C)N(Cc2ccc(Cl)cc2Cl)C1=O
The activation of the first is higher: -0.47% for the first, -3.26% for the second.

Going from CCN(C(=O)[C@@H](C1CC1)[C@@H](O)c1ccc2ccccc2c1)c1ccccc1 to CC(CCN1CCC(C(O)(c2ccccc2)c2ccccc2)CC1)Oc1ccc(Cl)cc1 (stereo not drawn), the activation rises from -0.38% to 4.67%.

Compared with CCCCCCCCN1C(=O)[C@@H](CC(=O)NCCCC)C[C@@]2(C(=O)OC)C1=C[C@H](C(C)(C)C)O[C@@H]2C, COC(=O)C[C@H]1CC[C@H]2[C@H](COc3ccc(NC(=O)C4CC4)cc3C(=O)N2C)O1 is lower in activation: 2.12% for the first, 0.16% for the second.

First: COC(=O)c1cccc(Cn2ccc3ccc(-c4ccc5ccn(C(=O)C6CCCCC6)c5c4)cc32)c1
Second: COc1ccc(C2CC(c3ccccc3)=NN2C(=O)c2ccc(Cl)c([N+](=O)[O-])c2)cc1 (stereo not drawn)
The activation of the first is higher: 2.46% for the first, 0.35% for the second.

Compared with Cc1[nH]c2ccccc2c1-c1ccc(Cl)nn1, S=c1[nH]c2ccccc2c2ccccc12 is higher in activation: -0.07% for the first, 0.24% for the second.

First: Cc1ccc(-n2c(SCC(=O)Nc3ccc(S(=O)(=O)Nc4nccs4)cc3)nnc2-c2ccncc2)cc1
Second: Cc1ccc(S(=O)(=O)NCCC(=O)Nc2cccc(S(N)(=O)=O)c2)cc1C
The activation of the first is higher: -0.82% for the first, -1.34% for the second.

Going from C=CCn1c(SCC(N)=O)nnc1-c1ccccc1OC to CCCS(=O)(=O)Nc1c(C(=O)O)[nH]c2ccccc12, the activation rises from -0.44% to 3.5%.

Going from COc1ccc(C)cc1NC(=O)CN1c2cccc3cccc(c23)S1(=O)=O to CC(C)CN(CC(C)C)C(=O)CN1c2cccc3cccc(c23)S1(=O)=O, the activation rises from -2.24% to 0.46%.

Going from COCc1ccc(C(=O)N2CCc3c([nH]c4ccccc34)C2c2ccccn2)s1 (stereo not drawn) to Cc1cccc(C2c3[nH]c4ccccc4c3CCN2C(=O)c2cc(-c3cccn3C)n[nH]2)n1 (stereo not drawn), the activation rises from 0.63% to 1.83%.

Going from O=[N+]([O-])c1ccc(N/N=C2/CCCCC2c2ccccn2)c([N+](=O)[O-])c1 (stereo not drawn) to O=C(Nc1ccccc1)O/N=C1\CCCCC1c1ccc([N+](=O)[O-])cc1[N+](=O)[O-] (stereo not drawn), the activation falls from 0.53% to -1.35%.

Compared with Cc1ccc(S(=O)(=O)NCCC(=O)NCc2ccc(Cl)cc2)cc1C, CC(C)(C)OC(=O)NCc1cc(F)ccc1/C=C/S(=O)(=O)NCCc1ccccc1 is lower in activation: 2.24% for the first, -0.58% for the second.

Going from O=C(CNC(=O)c1ccccc1)OC(C(=O)Nc1cc([N+](=O)[O-])ccc1F)c1ccccc1 (stereo not drawn) to Cc1ccc2[nH]c(C(=O)O)c(NC(=O)c3ccccc3[N+](=O)[O-])c2c1, the activation rises from -1.31% to 3.39%.

Compared with Cc1ccc(-c2nc(C3CCCN(S(=O)(=O)c4ccc(Br)s4)C3)no2)cc1 (stereo not drawn), CN(C(=O)Cn1nnc(-c2ccc(F)cc2)n1)C1CCS(=O)(=O)C1 (stereo not drawn) is higher in activation: -1.74% for the first, 0.43% for the second.

Compared with CCOC(=O)C1(Cc2ccccc2)CCN(Cc2cn(C(C)=O)c3ccccc23)CC1, COc1ccccc1-c1sc2ccccc2c1C#CC1(O)CCCCC1 is lower in activation: 4.1% for the first, 1.87% for the second.

First: Cc1ccc(NC(=O)N2c3ccccc3SC2c2ccco2)c(C)c1 (stereo not drawn)
Second: O=C(NC(=S)Nc1cccc2c(O)cccc12)c1cccc(Br)c1
The activation of the first is lower: 0.47% for the first, 1.98% for the second.

First: COC(=O)C1CN(CC(C)C)CCS(=O)(=O)N1Cc1ccc(C)cc1 (stereo not drawn)
Second: Cc1cc(C)cc(NC(=O)N2CCC(N(C)CCC(C)C)CC2)c1
The activation of the first is lower: -1.58% for the first, -0.86% for the second.

First: S=C1NC(c2ccccc2)=NCN1c1ccc(Br)cc1
Second: CCOc1ccc2nc(Cl)c(C3CC(c4ccccc4)=NN3C(=O)c3cccs3)cc2c1 (stereo not drawn)
The activation of the first is higher: -0.59% for the first, -2.57% for the second.

Going from C#CCN([C@H](C(=O)OC)C(C)CC)S(=O)(=O)c1ccccc1Br (stereo partly drawn) to C=C(C)C#CC(Cc1ccccc1)NCC1CC1 (stereo not drawn), the activation rises from -3.57% to -1.73%.

First: COc1cc(C(=O)Nc2ncccc2C)ccc1OCC(=O)N1CCOCC1
Second: COC(=O)c1cc(N2CCNCC2)nc2ccccc12
The activation of the first is lower: -1.69% for the first, 0.41% for the second.

Going from CCCC[C@H]1C2CC(OC(=O)NCc3ccccc3)C(C2)[C@H]2CCCCN21 (stereo partly drawn) to CCN1C(=O)N[C@@H]2C[C@H](C(=O)N3CCCC3)[C@H](C)[C@H](c3ccccc3)C[C@@H]21, the activation falls from 0.87% to 0.19%.

Going from CCN(CC)CC(=O)Nc1sc2c(c1C(=O)c1ccccc1C)CCC2 to O=C(O)c1c(NC(=O)N2CCCC2)sc2c1CCCC2, the activation rises from -0.3% to -0.22%.

Compared with Cc1nc2ccc(C(=O)N3CCN(C(=O)C(C)(C)C)CC3)cc2n1C1CCCC1, C[C@H]1CN([C@@H](C)CO)C(=O)CCCn2nncc2CO[C@@H]1CN(C)C(=O)Nc1ccc(N2CCN(C)CC2)cc1 is higher in activation: -2.87% for the first, -1.4% for the second.

First: CC(CCN1CCC(C(O)(c2ccccc2)c2ccccc2)CC1)Oc1ccc(C(F)(F)F)cc1 (stereo not drawn)
Second: CCOc1ccc(Oc2c(Cl)cnn(-c3ccc(C)cc3)c2=O)cc1
The activation of the first is higher: -0.22% for the first, -0.82% for the second.

Compared with CCOC(=O)c1cc2c(nc1NC(=S)Nc1ccccc1)CC(C)(CC)OC2 (stereo not drawn), CCCCc1nc2ccccc2c(NC(=O)CN2CCN(C)CC2)c1CCC is higher in activation: -0.86% for the first, 0.46% for the second.

Going from CCC(c1ccc(NC(=O)OC(C)(C)C)cc1)c1cc(OC)cc(OC)c1 (stereo not drawn) to CN(C)c1ccnc(Nc2ccc(F)cc2)c1C#N, the activation rises from -1.61% to 1%.

For CCC(=O)c1c(CC)c2n3c1=CC[C@H]3CC(Br)C=2 (stereo partly drawn), the activation was -2.16%.

Nc1ccc(C(=O)Nc2ccccc2N)cc1 was tested, and the activation was 10.3% (active).
Cc1cc(N=Nc2ccc3ccccc3c2)ccc1O was tested, and the activation was 9.93% (active).
O=C(NCCCn1ccnc1)c1cc(-c2ccccc2)on1 was tested, and the activation was 6.25% (active).
In the case of Cc1c(C(C)c2ccccc2O)[nH]c2ccccc12 (stereo not drawn), the activation is reported as 5.82% (active).
O=C(O)CN1c2cccc3cccc(c23)S1(=O)=O was tested, and the activation was 7.97% (active).
Cc1cccc(C(=O)N2CCc3c([nH]c4ccccc34)C2CC(C)C)n1 (stereo not drawn) was tested, and the activation was 6.78% (active).
For C[n+]1ccccc1C1CCCC/C1=N\Nc1ccc([N+](=O)[O-])cc1[N+](=O)[O-] (stereo not drawn), the activation was 6% (active).
In the case of Cc1ccnc(NC(=O)CCNS(=O)(=O)c2ccc(C)c(C)c2)c1, the activation is reported as 9.81% (active).
N#Cc1ccc(C2N=C(c3ccccc3)NO2)cc1 (stereo not drawn) was tested, and the activation was 5.73% (active).
With Brc1ccccc1C1N=C(c2ccccc2)NO1 (stereo not drawn) the activation was 11% (active).
With O=C(NC(=O)c1ccccc1)Nc1ccccc1O the activation was 12.2% (active).
For COc1ccc(C2=NN(C(=O)c3ccccc3C(=O)O)C(c3ccccc3O)C2)cc1 (stereo not drawn), the activation was 12.9% (active).
In the case of NC(=O)c1c(NC(=O)c2ccccc2)sc2c1CCCC2, the activation is reported as 7.46% (active).
In the case of CC(CCN1CCC(C(O)(c2ccccc2)c2ccccc2)CC1)Oc1ccc([N+](=O)[O-])cc1Cl (stereo not drawn), the activation is reported as 6.54% (active).
For CCOC(=O)c1cn[nH]c1NC(=S)Nc1ccccc1, the activation was 7.58% (active).
O=C(O)c1[nH]c2ccccc2c1C(c1cccc(O)c1)c1c(C(=O)O)[nH]c2ccccc12 was tested, and the activation was 6.89% (active).
N#CC1=C(N)Oc2c(sc3ccccc23)C1c1ccco1 (stereo not drawn) was tested, and the activation was 6.9% (active).
In the case of CC(C)c1ccc(Nc2ncccc2C#N)cc1, the activation is reported as 5.74% (active).
In the case of CCc1ccc(-c2cc(C(=O)NN3CCN(C)CC3)c3ccccc3n2)cc1, the activation is reported as 6.67% (active).
